# Data published in PubChem BioAssay (NCATS).
# Inconclusive results are not listed. A call without a number means that no potency is given here. Activity calls are given as the source filed them. Calls come from the whole dose curve; as a rule, active = well fitted cell-killing curve with a large enough effect; inconclusive = small, poorly fitted or top-dose-only effect; inactive = flat fitted curve, though single readings scatter.
# Test: Cell Viability - LYMP2-017 (AID 972); note: nearly all actives have a fitted effect of over 55% in size
# Conditions: LYMP2-017 lymphoblastoid cell viability; series mostly up to 92.2 µM
# Source text: NIH Chemical Genomics Center [NCGC]
# NIH Molecular Libraries Screening Centers Network [MLSCN]
# National Institutes of Environmental Health Sciences [NIEHS]
# National Toxicology Program [NTP]
# We have developed a 1536-well cell-based assay for quantitative high throughput screening (qHTS) against a number of cell lines to determine in vitro cytotoxicity of small molecules. This particular assay uses a human lymphoblastoid cell line (LYMP2-017) purchased from Coriell Institute for Medical Research.
# NCGC Assay Protocol Summary:
# The CellTiter-Glo luminescent cell viability assay (Promega) is a homogeneous method to measure the number of viable cells in culture. The end point readout of this assay is based on quantitation of intracellular ATP, an indicator of metabolic activity, using the luciferase reaction. Luciferase catalyzes the oxidation of beetle Luciferin to oxyluciferin and light in the presence of ATP. The luminescent signal is proportional to amount of ATP present.
# Using the CellTiter-Glo luminescent cell viability assay, the amount of cellular ATP was measured in the lymphoblastoid cell line with complete culture medium following compound treatment for 24 hours. The assay was performed in opaque white Kalypsys 1536-well plates. In the screen, tetraoctylammonium bromide was used as positive control. Library compounds were measured for their ability to cause acute toxicity in the cell line, as reflected by a decrease in intracellular ATP levels, in a concentration-dependent manner. […] AC50 values were determined from concentration-response data modeled with the standard Hill equation.
# qHTS protocol for CellTiter Glo lymphoblastoid cellular assay
# [Step] [Parameter] [Value] [Description]
# 1. Reagent; 5 uL; 2500 lymphoblastoid cells/well
# 2. Time; 5 hr; 37 C incubation
# 4. Controls; 23 nL; Tetraoctylammonium bromide 6.4pM to 92 uM
# 5. Time; 24 hr; 37 C incubation
# 6. Reagent; 5 uL; CellTiter Glo reagent
# 7. Time; 30 min; Room Temperature
# 8. Detection; Luminescence; Viewlux plate reader
# Keywords: cell viability, cytotoxicity, lymphoblastoid cell line, luminescence, NTPHTS, NTPHTS_NCGC, NIEHS, DSSTox, MLSMR, MLSCN, NIH Roadmap, qHTS, NCGC
row,Structure (SMILES),Potency
1,Oc1ccc(Cl)c(Cl)c1,inactive
2,c1ccc(P(c2ccccc2)c2ccccc2)cc1,inactive
3,BrCCc1ccccc1,inactive
4,CC(C)(Cl)Cl,inactive
5,O=[N+]([O-])c1ccccc1-c1ccccc1,inactive
6,CC(C)C#N,inactive
7,c1ccc(OCC2CO2)cc1 (stereo not given),inactive
8,Cc1ccc([N+](=O)[O-])cc1,inactive
9,ClCc1ccccc1,inactive
10,ClC(Cl)c1ccccc1,inactive
11,C1CC2OC2CC1C1CO1 (stereo not given),inactive
12,O=Cc1ccc(Cl)cc1Cl,inactive
13,CC(C)(COCC1CO1)COCC1CO1 (stereo not given),inactive
14,c1ccc(NNc2ccccc2)cc1,inactive
15,COC(=O)Nc1cccc(OC(=O)Nc2cccc(C)c2)c1,inactive
16,CCCC[N+](=O)[O-],inactive
17,CCCCNC(=O)n1c(NC(=O)OC)nc2ccccc21,inactive
18,N#CC(O)c1ccccc1 (stereo not given),inactive
19,Cc1ccc(OP(=O)(Oc2ccc(C)cc2)Oc2ccc(C)cc2)cc1,inactive
20,COP(=S)(OC)SCn1nnc2ccccc2c1=O,inactive

row,Structure (SMILES),Potency
1,Cl/C=C/Cl,inactive
2,Nc1cc(Cl)cc(C(=O)O)c1Cl,inactive
3,CCOP(=S)(OCC)Oc1nc(Cl)c(Cl)cc1Cl,inactive
4,Nc1ccccc1-c1ccccc1,inactive
5,CC[N+](=O)[O-],inactive
6,Nc1c(Cl)cc([N+](=O)[O-])cc1Cl,inactive
7,CCOC(=O)CC(SP(=O)(OC)OC)C(=O)OCC (stereo not given),inactive
8,O=S(=O)(O)F,inactive
9,S=C1NCCN1,inactive
10,CCOP(=O)(OCC)OCC,inactive
11,ClC(Cl)(Cl)C(Cl)(Cl)Cl,inactive
12,C(CCOCC1CO1)COCC1CO1 (stereo not given),inactive
13,CC(C)(Cl)[N+](=O)[O-],inactive
14,Nc1cc(Cl)cc(Cl)c1,inactive
15,O=[N+]([O-])c1cccc2c([N+](=O)[O-])cccc12,inactive
16,C=CC(=O)OCC(C)C,inactive
17,c1ccc(N=NNc2ccccc2)cc1,inactive
18,Cc1cnc[nH]1,inactive
19,c1ccc(C2CO2)cc1 (stereo not given),inactive
20,CN(C)C(=O)Cl,inactive
